Data: PubChem BioAssay (EPA / NIEHS)
The source made the active and inactive calls. The calls were made as follows: active = hit-call score of the fitted dose curve at least 0.9, where 1 is the maximum; inactive = score below 0.9.

read-out: CYP3A5 (gene 1577); experiment: LTEA_HepaRG_CYP3A5: Life Technologies and Expression Analysis (LTEA) Assay for CYP3A5 using HepaRG (AID 2283493); conditions: mRNA level, 48 h; actives raise or lower the signal
Protocol: LTEA_HepaRG is a cell based, multiplexed-readout assay that uses HepaRG, a human liver cell line, with measurements taken at 48 hours after chemical dosing on a 96-well plate.LTEA_HepaRG_CYP3A5 is one of 102 assay component(s) measured in the LTEA HepaRG cell culture assay. It is a marker of NR mediated metabolism.Data from the assay component LTEA_HepaRG_CYP3A5 was analyzed into 1 endpoint. This assay endpoint, LTEA_HepaRG_CYP3A5, was analyzed with bidirectional fitting relative to DMSO as the negative control and baseline of activity. Using a type of inducible reporter, measures of mRNA induction for gain or loss-of-signal activity can be used to understand regulation of transcription factor activity. To generalize the intended target to other relatable targets, this assay endpoint is annotated to the cyp intended target family, where the subfamily is xenobiotic metabolism.
A total of 1060 chemcials from the ToxCast library were tested in eight-point concentration-response experiments. Cell culture and cytotoxicity assays were conducted at Thermo Fisher Scientific's Custom Services facility (Madison, WI). A single lot of human HepaRG cells (Thermo Fisher Scientific, Frederick, MD) was used for the cell culture experiments. 96-well format collagen type I coated plates of human HepaRG cells were prepared using established methods. Briefly, cryopreserved HepaRG cells were thawed, plated at a density of approximately 100,000 cells/well in HepaRG Thaw, Plate, and General Purpose media (HPRG770, Thermo Fisher Scientific), and incubated for 48 hours. 0.5% DMSO was selected as vehicle control to balance the requisite need of DMSO in HepaRG cultures to maintain differentiation (for example, baseline metabolism, proportions of hepatocytes vs. cholangiocytes), while enabling further hepatic receptor pathway activation (for example, PXR and CAR) in response to chemical exposure. 48 hours after plating, the culture medium was replaced with HepaRG Serum-Free Incudtion Media. Cells were exposed to each test chemical in duplicate and maintained in CO2 incubators for another 48 hours. Chemical plates were thawed to room temperature and 200x concentrations of treatment groups were prepared. 8-point conentration-reponse curves were made with the highest exposure at 100 uM, followed by half-log dilutions, all in 0.5% DMSO. Each test plate contained variouse controls, induction positive controls (1mM phenobarbital), cytotoxicity positive controls ([…] aflatoxin B1), vehicle controls (0.5% DMSO), and total lysis controls (0.5% DMSO). Cell morphology images were taken using an Essen IncuCyte FLR automated microscope, with six 96-well plates imaged in about 24 minutes. Images were captured and exported and JPEG files. Spent culture media was transfered to black-well plates for the LDH assay, and remaining media was sorted at -80 C for later use. Cells were treated with RLT buffer and frozen until shipped for gene expression analysis. Total RNA was isolated from the cell suspension in 75 uL of Buffer RLT (Qiagen, Germantown, MD 20874) by Quintiles/Expression Analysis (Durham, NC) using a custom isolation procedure. Total RNA from each plate well was transferred to a preamplification plate. Fluidigm's 96.96 Dynamic ArrayTM (Fluidigm, Amsterdam, the Netherlands) technology was used for gene expression analyses by quantitative reverse transcription polymerase chain reaction (qRT-PCR, performed by Quintiles/Expression Analysis, Durham, NC)89. Standard TaqManTM Assays (Applied Biosystems/ThermoFisher Scientific, Foster City, CA) were used to assess the expression of 93 genes selected based on their selectivity and sensitivity to important hepatic receptors known to be modulated by environmental chemicals; importance in human hepatocyte functionality; and hepatotoxicity. […]

Row | Structure (SMILES) | outcome
1 | Cc1cccc(N)c1 | inactive
2 | Nc1ccc(Cl)cc1 | inactive
3 | Cc1ccc([N+](=O)[O-])cc1C | inactive
4 | O=C(O)C1C(C(=O)O)C2(Cl)C(Cl)=C(Cl)C1(Cl)C2(Cl)Cl (centres undefined) | inactive
5 | CC(C)(C)OOC(C)(C)C | inactive
6 | ClC(Cl)(Cl)c1ccccc1 | inactive
7 | CCC1(c2ccccc2)C(=O)N=C(O)NC1=O (centres undefined) | inactive
8 | CCOP(=S)(OCC)SCSCC | inactive
9 | O=C(O)C(Cl)Cl | inactive
10 | c1ccc2c(c1)Nc1ccccc1S2 | inactive
11 | c1nc[nH]n1 | inactive
12 | O=[N+]([O-])c1ccccc1 | inactive
13 | Cc1ccc(N)cc1N | inactive
14 | CCOc1ccc(C(C)(C)COCc2cccc(Oc3ccccc3)c2)cc1 | inactive
15 | CCN(CC)c1ccccc1 | inactive
16 | ClC1=C(Cl)C2(Cl)C3C(Cl)C(Cl)CC3C1(Cl)C2(Cl)Cl (centres undefined) | inactive
17 | CCCCN(CCCC)SN(C)C(=O)Oc1cccc2c1OC(C)(C)C2 | inactive
18 | OCC1CO1 (centres undefined) | inactive
19 | CCCCc1ccccc1 | inactive
20 | [N-]=[N+]=[N-] | inactive

Row | Structure (SMILES) | outcome
21 | CN(C)C(=O)Cl | inactive
22 | O=[N+]([O-])c1ccc(Cl)c(Cl)c1 | inactive
23 | c1cc2c3c(cccc3c1)CC2 | inactive
24 | CCOC(=O)c1ccccc1C(=O)OCC | inactive
25 | CCCCN(CCCC)N=O | inactive
26 | ClC(Cl)c1ccccc1 | inactive
27 | CCC(C)(C)c1ccc(O)cc1 | inactive
28 | Nc1cc2c3c(c1)C(c1ccccc1)=N[C@@H](NC(=O)c1cccnc1)C(=O)N3CC2 | inactive
29 | CCOS(=O)(=O)OCC | inactive
30 | Nc1ccc2ccccc2c1 | inactive
31 | CCCCCCCc1ccc(O)cc1 | inactive
32 | CCNc1nc(Cl)nc(NC(C)(C)C)n1 | inactive
33 | CC(Cl)(Cl)C(=O)O | inactive
34 | CCCN(CCC)c1c([N+](=O)[O-])cc(C(C)C)cc1[N+](=O)[O-] | inactive
35 | c1ccc(OP(Oc2ccccc2)Oc2ccccc2)cc1 | inactive
36 | CSC(C)(C)C=NO | inactive
37 | O=P1(N(CCCl)CCCl)NCCCO1 (centres undefined) | inactive
38 | COCCOCCO | inactive
39 | CC(Cc1ccc(OCC(=O)O)cc1)NCC(O)c1csc(C(F)(F)F)n1 (centres undefined) | inactive
